# Results as given in PubChem BioAssay (Tox21).
# Where “and” joins values, the source holds several entries; their conditions need not be identical. Identical values can stand only once. Calls of active or inactive are those of the source. A call without a number means that no potency is given here. Unless noted, the call rests on the fitted dose curve.
# System: not listed separately
# Assay: qHTS assay to identify small molecule antagonists of the thyroid receptor (TR) signaling pathway (AID 743065; active means well fitted inhibition curve with a large enough effect in the repeat runs; inconclusive means weak or mixed curves; inactive means no such curve, though single readings can be large or run the other way; further: potency means the concentration at half of the fitted maximal effect; nearly all actives have a fitted effect of over 55% in size)
# Details: GH3.TRE-Luc, T3-stimulated luciferase inhibition, 23.5 h; series mostly up to 70.3 µM
# How it was run: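 Antagonism measured as loss of luciferase signal in GH3 cells stably carrying a TRE-luciferase reporter, co-treated with compound and T3 (1 nM final) for 23.5 h at 37 C. Viability was read in the same well by CellTiter-Fluor.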
row,SMILES,Potency
1,CN1CCC(Nc2ncc3ncnc(Nc4ccc(F)c(Cl)c4)c3n2)CC1,9.44 µM (active)
2,CCc1cc(SCc2sc(-c3ccc(C(F)(F)F)cc3)nc2CN2CCN(c3ccc(OC)cc3)CC2)ccc1OCC(=O)O,12.2 µM (active)
3,CC(C)(C)NC(=O)[C@@H]1C[C@@H]2CCCC[C@@H]2CN1C[C@@H](O)[C@H](Cc1ccccc1)NC(=O)[C@H](CC(N)=O)NC(=O)c1ccc2ccccc2n1,21.1 µM (active) and 31 µM (active)
4,CCCCc1oc2ccc(NS(C)(=O)=O)cc2c1C(=O)c1ccc(OCCCN(CCCC)CCCC)cc1,11.9 µM (active)
5,O=C(Nc1cccc(Cl)c1)OCC#CCCl,17.2 µM (active)
6,Fc1ccc([C@@H]2CCNC[C@H]2COc2ccc3c(c2)OCO3)cc1,10.6 µM (active)
7,CCCN(CCC)c1c([N+](=O)[O-])cc(C(F)(F)F)c(N)c1[N+](=O)[O-],13.6 µM (active)
8,Oc1c(Cl)cc(Cl)c2cccnc12,6.68 µM (active)
9,Oc1cccc(-c2c3nc(c(-c4cccc(O)c4)c4ccc([nH]4)c(-c4cccc(O)c4)c4nc(c(-c5cccc(O)c5)c5ccc2[nH]5)CC4)C=C3)c1,8.41 µM (active) and 7.5 µM (active)
10,CC(C)n1nc(-c2cc3cc(O)ccc3[nH]2)c2c(N)ncnc21,0.0944 µM (active)
11,On1ccccc1=S,0.855 µM (active)
12,CC1=C(C(=O)OC(C)C)C(c2cccc([N+](=O)[O-])c2)C(C(=O)OC2CN(C(c3ccccc3)c3ccccc3)C2)=C(N)N1 (configuration not stated),2.98 µM (active)
13,[O-][n+]1ccccc1SSc1cccc[n+]1[O-],0.211 µM (active)
14,CSc1ccc2c(c1)C(N1CCN(C)CC1)Cc1ccccc1S2 (configuration not stated),8.41 µM (active)

# System: thyroid hormone receptor (rat, GH3 cells)
# Assay: qHTS assay to identify small molecule agonists of the thyroid receptor (TR) signaling pathway (AID 743066)
# Details: GH3.TRE-Luc cells, TR agonist luciferase, 24 h; series mostly up to 83.9 µM
row,SMILES,Potency
1,Cc1ccc(-n2nc(C(C)(C)C)cc2NC(=O)Nc2ccc(OCCN3CCOCC3)c3ccccc23)cc1,inactive
2,Cc1ccc2oc(CN(Cc3ccccc3)C(=O)Nc3c(F)cc(F)cc3F)c(-c3ccc(Cl)cc3)c2c1,inactive
3,CCCCCCCCOC(=O)c1ccc(O)cc1,inactive
4,CC(C)CCCCCCCCCCCCCCC(=O)O,inactive
5,Cc1ccc(O)c(C(C)(C)C)c1,inactive
6,CCCCC(CC)COC(=O)c1ccccc1C(=O)O (configuration not stated),inactive
7,Cc1onc(-c2c(Cl)cccc2Cl)c1C(=O)N[C@@H]1C(=O)N2[C@@H]1SC(C)(C)[C@@H]2C(=O)O,inactive
8,O=C1c2c(O)ccc(Nc3ccc(CCO)cc3)c2C(=O)c2c([N+](=O)[O-])ccc(O)c21,inactive
9,Oc1ccc2c(c1)-c1ccccc1C2,inactive
10,C=C(C)C(=O)OCC[N+](C)(C)C,inactive
11,COc1cccc(N)c1,inactive
12,CCCC1O[C@@H]2C[C@H]3[C@@H]4CCC5=CC(=O)C=C[C@]5(C)[C@H]4[C@@H](O)C[C@]3(C)[C@]2(C(=O)CO)O1 (some centres not stated),inactive
13,N#CSc1ccc(N)c([N+](=O)[O-])c1,inactive
14,COc1ccc(C(=O)/C(Br)=C\C(=O)O)cc1,inactive
15,Oc1ccc2cc(SSc3ccc4cc(O)ccc4c3)ccc2c1,inactive
16,Cc1nc(-c2ccc3c(c2)CCN(CCC2CCC(NC(=O)/C=C/c4ccc(F)cc4)CC2)CC3)no1 (configuration not stated),inactive

# Target: Estrogen receptor (Homo sapiens) (UniProt P03372)
# Assay: qHTS assay to identify small molecule antagonists of the estrogen receptor alpha (ER-alpha) signaling pathway (AID 743069; active means well fitted curve in the direction sought with a large enough effect in the signal ratio in the repeat runs, not every such curve was filed as active; inconclusive means weak or mixed curves, or effect the other way; inactive means no such curve, though single readings can be large or run the other way; the % refers to the signal ratio; further: potency means the concentration at half of the fitted maximal effect)
# Details: HEK293 ER-alpha-UAS-bla, beta-lactamase ratio, antagonist mode; series mostly up to 69.4 µM
# How it was run: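 Compound effects are measured against 17beta-estradiol stimulation in HEK293 cells with a UAS-controlled beta-lactamase reporter for ER-alpha. Exposure lasts 18 hr at 37C; LiveBLAzer B/G FRET substrate follows for 2 hr at room temperature.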
# Chain of Estrogen receptor (Homo sapiens) (P03372 whole entry, looked up): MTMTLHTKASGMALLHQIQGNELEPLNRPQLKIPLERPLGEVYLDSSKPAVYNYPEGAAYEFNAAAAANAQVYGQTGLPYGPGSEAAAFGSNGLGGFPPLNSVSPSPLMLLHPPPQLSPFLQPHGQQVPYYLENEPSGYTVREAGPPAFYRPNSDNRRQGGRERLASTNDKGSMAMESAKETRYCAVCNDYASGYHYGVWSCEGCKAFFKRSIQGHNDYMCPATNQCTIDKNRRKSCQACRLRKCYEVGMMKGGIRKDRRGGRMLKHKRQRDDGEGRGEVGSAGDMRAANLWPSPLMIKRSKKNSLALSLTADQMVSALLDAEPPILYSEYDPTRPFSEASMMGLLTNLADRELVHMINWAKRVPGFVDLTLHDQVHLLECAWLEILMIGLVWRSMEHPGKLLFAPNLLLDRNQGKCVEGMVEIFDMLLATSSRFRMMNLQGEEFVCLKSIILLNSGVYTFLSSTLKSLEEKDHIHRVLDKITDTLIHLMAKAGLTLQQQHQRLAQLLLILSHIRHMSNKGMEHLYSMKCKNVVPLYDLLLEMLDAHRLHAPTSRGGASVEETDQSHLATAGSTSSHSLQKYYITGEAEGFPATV
row,SMILES,Potency
1,Cc1ccc(-n2nc(C(C)(C)C)cc2NC(=O)Nc2ccc(OCCN3CCOCC3)c3ccccc23)cc1,13.4 µM [inconclusive] (active)
2,Cc1ccc2oc(CN(Cc3ccccc3)C(=O)Nc3c(F)cc(F)cc3F)c(-c3ccc(Cl)cc3)c2c1,inactive
3,Cc1cccc(CN2CCN(C(c3ccccc3)c3ccc(Cl)cc3)CC2)c1 (configuration not stated),inactive
4,CCCCCCCC[N+](CCCCCCCC)(CCCCCCCC)CCCCCCCC,38.8 µM [cytotoxic] (active)
5,N#CSc1ccc(N)c([N+](=O)[O-])c1,27.7 µM [inconclusive] (active)
6,CCCCCCCCCCCCCCCC[N+](C)(C)CCN(Cc1ccc(OC)cc1)c1ncccn1,inactive

# System: not listed separately
# Assay: qHTS assay to identify small molecule antagonists of the estrogen receptor alpha (ER-alpha) signaling pathway - cell viability counter screen (AID 743074);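 further: HEK293 cells carrying ER-alpha-UAS-bla reporter stimulated with 17beta-estradiol; nearly all actives have a fitted effect of over 45% in size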; further: potency means the concentration at half of the fitted maximal effect
# Details: ERalpha-bla HEK293 viability, CellTiter-Glo luminescence, 18 h; series mostly up to 69.4 µM
row,SMILES,Potency
1,Cc1ccc(-n2nc(C(C)(C)C)cc2NC(=O)Nc2ccc(OCCN3CCOCC3)c3ccccc23)cc1,inactive
2,Cc1ccc2oc(CN(Cc3ccccc3)C(=O)Nc3c(F)cc(F)cc3F)c(-c3ccc(Cl)cc3)c2c1,inactive
3,CCCCCCCCOC(=O)c1ccc(O)cc1,inactive
4,CN1CCC(Nc2ncc3ncnc(Nc4ccc(F)c(Cl)c4)c3n2)CC1,inactive
5,O=C1C=CC(=O)N1,56.4 µM (active)
6,CC(C)CCCCCCCCCCCCCCC(=O)O,inactive
7,Cc1cccc(CN2CCN(C(c3ccccc3)c3ccc(Cl)cc3)CC2)c1 (configuration not stated),inactive
8,Cc1onc(-c2c(Cl)cccc2Cl)c1C(=O)N[C@@H]1C(=O)N2[C@@H]1SC(C)(C)[C@@H]2C(=O)O,inactive
9,O=C1c2c(O)ccc(Nc3ccc(CCO)cc3)c2C(=O)c2c([N+](=O)[O-])ccc(O)c21,inactive
10,Oc1ccc2c(c1)-c1ccccc1C2,inactive
11,C=C(C)C(=O)OCC[N+](C)(C)C,inactive
12,CCCCCCCC[N+](CCCCCCCC)(CCCCCCCC)CCCCCCCC,15.5 µM (active)
13,COc1cccc(N)c1,inactive
14,CCCC1O[C@@H]2C[C@H]3[C@@H]4CCC5=CC(=O)C=C[C@]5(C)[C@H]4[C@@H](O)C[C@]3(C)[C@]2(C(=O)CO)O1 (some centres not stated),inactive
15,N#CSc1ccc(N)c([N+](=O)[O-])c1,inactive
16,CC1=C(C(=O)OC(C)C)C(c2cccc([N+](=O)[O-])c2)C(C(=O)OC2CN(C(c3ccccc3)c3ccccc3)C2)=C(N)N1 (configuration not stated),23.9 µM (active)
17,COc1ccc(C(=O)/C(Br)=C\C(=O)O)cc1,inactive
18,O=C1Cc2cc(CCN3CCN(c4nsc5ccccc45)CC3)c(Cl)cc2N1,inactive
19,C=CC(=O)OCC(CO)(COCC(COC(=O)C=C)(COC(=O)C=C)COC(=O)C=C)COC(=O)C=C,21.6 µM (active)
20,Oc1ccc2cc(SSc3ccc4cc(O)ccc4c3)ccc2c1,inactive
21,Cc1nc(-c2ccc3c(c2)CCN(CCC2CCC(NC(=O)/C=C/c4ccc(F)cc4)CC2)CC3)no1 (configuration not stated),inactive
